For five compounds, growth results are on record in PubChem BioAssay (NCI).

Among the test systems are SR leukemia; RPMI-8226 leukemia; OVCAR-8 ovarian; OVCAR-4 ovarian; SK-OV-3 ovarian; IGROV1 ovarian; OVCAR-3 ovarian; HS 578T breast; NCI/ADR-RES ovarian; T-47D breast; BT-549 breast; MDA-MB-435 melanoma; SW-620 colon; MCF7 breast; HCT-116 colon; HCC-2998 colon; KM12 colon.
Holding throughout (experiment): NCI-60 one-dose screen, 48 h (100 = growth as untreated, 0 = no growth, -100 = all killed)
What all share (settings): 10 µM unless noted

This is part of a sample that, as a whole, favours compounds with a hit. Of some 83,000 tested, about 20% had one in any assay.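 How to read the values: 0–100, growth inhibition (40 = 60% inhibited); 0, no net growth; -100 to 0, cell death (-40 = 40% of starting cells died; -100 = all dead).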 Unmarked numbers belong to inactive results. Calls of active or inactive are those of the source. Rule for the calls: active = growth percent below 10; inactive = the rest.

Regarding `O=C(N=Nc1c(O)[nH]c2ccccc12)Nc1ccc(Br)cc1`, the growth in the assay with SR leukemia was 76.7%; in the assay on RPMI-8226 leukemia, 66.9%; with OVCAR-8 ovarian, 98.9%; with OVCAR-4 ovarian, 102%; in the assay with SK-OV-3 ovarian, 97%; in the assay on IGROV1 ovarian, 85.2%. Further, the growth in the assay with OVCAR-3 ovarian was 97.4%; in the assay on HS 578T breast, 87.4%; with NCI/ADR-RES ovarian it was 97.2%; in the assay with T-47D breast, 91.6%; in the assay with BT-549 breast, 89%; in the assay with MDA-MB-435 melanoma, 90.4%. In addition, the growth with SW-620 colon is 91.6%; with MCF7 breast it was 79.1%; in the assay on HCT-116 colon it was 88.6%; in the assay with HCC-2998 colon, 104%; in the assay on KM12 colon it was 92.4%.

Take `C=C(CNCCc1ccc(O)cc1)[C@@H]1CC[C@]2(CO)CC[C@]3(C)[C@H](CC[C@@H]4[C@@]5(C)CCC(NCCc6ccc(O)cc6)C(C)(C)[C@@H]5CC[C@]43C)[C@@H]12` (some centres undefined): the growth in the assay with SR leukemia is -58.5% (active); in the assay on RPMI-8226 leukemia, -51.7% (active); with OVCAR-8 ovarian, -78.1% (active); in the assay on OVCAR-4 ovarian, -81.7% (active); in the assay on SK-OV-3 ovarian, -97.4% (active); in the assay on IGROV1 ovarian it was -78.4% (active). Further, the growth in the assay with OVCAR-3 ovarian was -94.2% (active); with HS 578T breast, -38.9% (active); in the assay with NCI/ADR-RES ovarian, -54.5% (active); in the assay with T-47D breast it was -69.1% (active); with BT-549 breast it was -79.7% (active); in the assay on MDA-MB-435 melanoma, -89.9% (active). Also, the growth in the assay on SW-620 colon was -74.1% (active); with MCF7 breast, -74.3% (active); in the assay on HCT-116 colon, -92% (active); in the assay on HCC-2998 colon, -91.3% (active); in the assay with KM12 colon, -77.4% (active).

Regarding `Clc1ccc2c(c1)N(c1ncnc3ccc(-c4cnc5[nH]ccc5c4)cc13)CC2`, the growth in the assay with SR leukemia is 1.86% (active); in the assay on RPMI-8226 leukemia, 26%; in the assay on OVCAR-8 ovarian, 27.9%; in the assay with OVCAR-4 ovarian, 0.279% (active); in the assay on SK-OV-3 ovarian, 28.3%; in the assay on IGROV1 ovarian, -24% (active). Further, the growth is 21.5% with OVCAR-3 ovarian; 1.12% (active) in the assay on HS 578T breast; 33.3% with NCI/ADR-RES ovarian; -15% (active) in the assay on T-47D breast; 20.1% with BT-549 breast; -42.1% (active) with MDA-MB-435 melanoma. Further, the growth with SW-620 colon was 24.5%; in the assay with MCF7 breast, 6.81% (active); in the assay on HCT-116 colon it was 16.6%; with HCC-2998 colon, 43.7%.

For the compound `COC(=O)c1c2c(c(C)[n+]([O-])c1C)C(=O)C(NCCN1CCOCC1)=CC2=O`, the growth is 66.9% in the assay on SR leukemia; 91.9% in the assay on RPMI-8226 leukemia; 61.7% with OVCAR-8 ovarian; 35.4% in the assay with OVCAR-4 ovarian; 103% in the assay with SK-OV-3 ovarian; 63.4% in the assay with IGROV1 ovarian. In addition, the growth is 5.12% (active) in the assay on OVCAR-3 ovarian; 101% in the assay with HS 578T breast; 91.7% in the assay on NCI/ADR-RES ovarian; 80.6% with T-47D breast; 91.4% in the assay with BT-549 breast; 49.9% in the assay on MDA-MB-435 melanoma. The growth with SW-620 colon was 64.3%; with MCF7 breast, 55.9%; with HCT-116 colon it was 28.3%; in the assay with HCC-2998 colon it was 74.1%; in the assay with KM12 colon it was 71.6%.

Take `O=c1cc(N/N=C/c2ccc(F)cc2)c2cc(Cl)ccc2[nH]1`: the growth with SR leukemia was 4.1% (active); in the assay on RPMI-8226 leukemia it was -43.8% (active); with OVCAR-8 ovarian it was 93.6%; in the assay on OVCAR-4 ovarian, 92.9%; in the assay on SK-OV-3 ovarian, 84.9%; in the assay with IGROV1 ovarian, 107%. The growth is 100% with OVCAR-3 ovarian; 121% with HS 578T breast; 105% in the assay with NCI/ADR-RES ovarian; 68.5% in the assay with T-47D breast; 93.6% in the assay on BT-549 breast; 78.6% with MDA-MB-435 melanoma. Besides, the growth in the assay with SW-620 colon is 101%; with MCF7 breast, 84.6%; in the assay on HCT-116 colon, 84.1%; in the assay on HCC-2998 colon it was 85.1%; with KM12 colon, 108%.
